From ChEMBL document CHEMBL3988442, “University of Dundee, Small-Polar-MMV Screening Library” (2021) come the findings set out here.

Structures are written as SMILES. Among all 69,000 compounds or so, about 950 (1.4%) showed an effect of 50% or more. The list comes from a sample in which strong results are over-represented; it also holds similar structures and randomly drawn compounds.

This assay has as its system Mycobacterium tuberculosis. The assay can be described thus: Cornell M. t heat shock assay. Further: in the data most compounds retested in dose-response had high values. The class given is functional, organism-based. More on the design: dose or concentration left out as unconfirmed.
As for `Cc1nc(CN2C(=O)C[C@@H]3[C@@H]2CCN3CC2CCOCC2)cs1.O=C(O)C(F)(F)F`, the “Percent Effect” value worked out at -14.82%.

Regarding `Cc1nc(Nc2cnccn2)cc(C2CN(C(C)C)C2)n1.O=CO`, the “Percent Effect” value is recorded as -9.635%. As to `Cc1ccc(CN(CCCn2ccnc2)Cc2c[nH]cn2)s1.O=C(O)CC(O)(CC(=O)O)C(=O)O`, the “Percent Effect” value is -3.628%.

For `CCc1cc(N(C)Cc2cc[nH]n2)n2nc(C)c(C)c2n1`, the “Percent Effect” value came out at 19.05%.

Regarding `CCCc1nc(CN2CCCC(Cn3cncn3)C2)no1` (configuration not stated), the “Percent Effect” value came out at -9.9%.

Consider `CCC(NC(=O)Nc1ccc(OC)c(C)c1)c1ccncc1` (configuration not stated), for which the “Percent Effect” value was 91.94%. As for `CCN(C)C(=O)c1cnc(-c2noc3cc(N4CCCCC4)ccc23)s1`, the figure is 85.74%. Under `Cc1nc(Nc2nncs2)cc(C2CCCN2C)n1` (configuration not stated) stands -13.41%; under `CNC(=O)C1Cn2ccnc2C2(CCN(Cc3cccnc3)CC2)O1.O=C(O)C(F)(F)F.O=C(O)C(F)(F)F.O=C(O)C(F)(F)F` (configuration not stated), -3.867%. With `COc1cccc(CNC2CCCOc3cc(C)ccc32)n1` (configuration not stated), the “Percent Effect” value came out at -23.35%. Under `CNC(=O)c1cccc(CNC(C)c2ccc(F)cc2N(C)C)c1` (configuration not stated) stands 101.5%; under `CSc1[nH]nc(NC(=O)c2ccncc2)c1C#N`, 6.331%; under `Cc1cnn(CC2CCCN2CC(=O)Nc2cc(C)on2)c1` (configuration not stated), -31.38%.

As for `CCc1cc(C(=O)N2CCCC(Cc3ccc(NC)nn3)C2)on1` (configuration not stated), the “Percent Effect” value is recorded as -39.14%. Under `COc1ccc(Oc2ncccc2NC(=O)N2CC[C@H](O)C2)cc1` stands -5.111%; under `CC(=O)N1[C@H](CN(C)C)C[C@@H]2CN(C(=O)c3cccn3C)CC[C@@H]21.O=C(O)C(F)(F)F`, -10.3%. In the case of `CCCC(=O)N(CCCN1CCOCC1)c1nc2c(C)ccc(Cl)c2s1.Cl`, the “Percent Effect” value is listed as 99.14%. Take `CNC(=O)CN1CCOCC2(CN(CCC(F)(F)F)CCO2)C1.O=C(O)C(F)(F)F.O=C(O)C(F)(F)F` (configuration not stated): the “Percent Effect” value stood at -25.1%. As for `Cc1nc(CN2CCCCC2Cn2cncn2)nc2ccccc12` (configuration not stated), the figure is -16.52%; as for `CS(=O)(=O)Nc1cnn(Cc2cccc(Cl)c2)c1`, -3.827%. Turning to `COCCCN(Cc1cc(O)nc2ccccc12)C(=O)NC(C)C`, the “Percent Effect” value is given as -0.9795%. Under `CC(O)CN1CC(C)(C)CN(C(=O)CCc2ccccc2)CC1=O` (configuration not stated) stands 50.7%; under `CC(C1CCN(Cc2ccccc2OC(F)F)CC1)N1CCOCC1` (configuration not stated), 90.2%. With `Cc1cc(N(C)Cc2noc(C)n2)n2nc(C)c(C)c2n1`, the “Percent Effect” value is recorded as 0.3178%. Regarding `CS(=O)(=O)NCC1CCCCN1Cc1ccccc1C#N` (configuration not stated), the “Percent Effect” value worked out at -5.634%. As to `Cc1cc(CN(C)CCN(C)c2ccccc2)no1`, the “Percent Effect” value is 0.1875%.

Consider `CC(C)(C)Nc1c(C2CCCN(C(=O)C3CC3)C2)nc2ccccn12.Cl` (configuration not stated), for which the “Percent Effect” value is -26.51%.
